40 sequences from the supplement of paper PMC10338343 can be followed below.

± gives the standard deviation.
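Note: 1 nM active piRISC with 0.1 nM target library at 33 °C single turnover.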

One test concerns MILI (PIWIL2) piRISC loaded with L1MC piRNA (26 nt). Description: pre-steady-state target cleavage rate (min^-1); guide: L1MC piRNA 5'p-UAACUAAAUACUAUGCAAGCUGUAGG; MIWI and MILI are mouse PIWI proteins and EfPiwi is from a freshwater sponge; tags in brackets are library labels; higher = faster piRNA-guided slicing of the target. As to conditions: auxiliary factor: 500 nM mouse GTSF1. Put shortly: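 A burst-and-steady-state fit was used to obtain the pre-steady-state cleavage rate. The input data were sequencing reads of uncleaved targets, normalised to depth and to weakly complementary targets, from a […] transcribed, DNA-blocked target RNA library mixed with 1 nM active affinity-purified piRISC holding one synthetic guide, with or without 500 nM GTSF1 partner protein, in HEPES–potassium acetate buffer at 33 °C for 0–8 or 0–960 min. Three trials were pooled and k3 was capped at 0.0001 min^-1.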
Turning to UCCUGGAUGAGCUUGCAUUGUAUUUUGUUA, the “pre-steady-state target cleavage rate” value turned out to be 0.0997 ± 0.015. On the same count and under the same terms, for UCCUGGAUCAGCUUGCUUAGUAUUUAGAUA the value was 0.15 ± 0.023; for UCCUGGUACAGCUUGCAUAGUAUUUACUUA, 0.103 ± 0.025.

With UCCUGGAACACGUUGCAUAGUAUUUUCAAA, the “pre-steady-state target cleavage rate” value was 0.0973 ± 0.026.

For the sequence UCCUGGAUCAGCUUGGUAAGUAUUUAGUAA, the “pre-steady-state target cleavage rate” value turned out to be 0.0371 ± 0.011. The same measure, in the same setting: for UCCUGGUACAGCUUGCAUCAGUAUUUAGUUA the value was 0.0101 ± 0.0042; for UCCUGGAACAGCUUGCAAUCUAUUUAGUUA, 0.0258 ± 0.0054; for UCCUGCUACAGCUUGCAUAGUUAUUACAAA, 0.00534 ± 0.0038. The same measure, in the same setting: under UCCUGGAUGUCCUAGCAAAGUAUUUAGUUA stands 0.00585 ± 0.0032. Still for that read-out and setting: under UCCUGGAUGUCCUUGCAUAGUAUUUCAGUUA stands 0.0665 ± 0.022; under UCCUGGAUGUCGAAGCAUAGUAUUUAGUGUA, 0.035 ± 0.012; under UCCUGGAUGUCGUUGACAUAGUAUUUAGUUA, 0.0142 ± 0.0054. Take UCCUGGAUCACCUUGCAUAGUAUAUAGUUA: the “pre-steady-state target cleavage rate” value was determined as 0.227 ± 0.041.

For the sequence UCCUGGAUGUGCUUGCAUAGUAUUAGUUA, the “pre-steady-state target cleavage rate” value amounted to 0.0236 ± 0.0068. Still for that read-out and setting: for UCCUGGAUGUCCUUGCAUAGUAUUGAGUUA the value was 0.0563 ± 0.019; for UCCUGGAUCACCUUGCAUAGUAUUUACAAA, 0.131 ± 0.031; for UCCUGGUACAGCUUGGAUAGUAUUUAGAUA, 0.118 ± 0.038. Turning to UCCUCCUACAGCUUGCAUCAGUAUUUAGUUA, the “pre-steady-state target cleavage rate” value was 0.0234 ± 0.0093.

In the case of UCCUGGAUGUCGAACGUUAGUAUUUAGUUA, the “pre-steady-state target cleavage rate” value is under 0.0001. Still for that read-out and setting: under UCCUGGAAGAGCUUGCAUAGUAUUUACUUA stands 0.0737 ± 0.02.

For UCCUGGAUGUGCUUGCAUAGUAAUUAGUAA, the “pre-steady-state target cleavage rate” value is 0.0721 ± 0.018. Same read-out and setting: for UCCUGGAUGUGCUUGCUUAGUAUUUAGAAA the value was 0.0749 ± 0.017. Still for that read-out and setting: for UCCUGCUACACCUUGCAUAGAAUUUAGUUA the value was 0.0952 ± 0.037. The same measure, in the same setting: for UCCUGGAUGUCGUUGCUUAGUAAUUAGUUA the value was 0.0131 ± 0.0058; for UCCUCCUACAGCUUGCAUAGUAUAUUCAAA, 0.125 ± 0.025; for UCCUGGAUGUCGUACCAUAGUAUUUAGUUA, 0.0168 ± 0.0047.

Turning to UCCUGGAUGUCCUUGCAUAGUAUUUACAUA, the “pre-steady-state target cleavage rate” value was 0.039 ± 0.013. Same read-out and setting: for UCCUGGAUGUCCUUGACAUAGUAUUUAGUUA the value was 0.0214 ± 0.0096. Consider UCCUGGAUGUCCUUGCAUAGAUAUUAGUUA, for which the “pre-steady-state target cleavage rate” value is 0.00447 ± 0.0038. On to UCCUGGAACUGCUUGCAUAGAAUUUAGUUA, for which the “pre-steady-state target cleavage rate” value was determined as 0.0556 ± 0.013. On to UCCUGGAUGUGCUUGCAUAGUAUUUAGUGA, for which the “pre-steady-state target cleavage rate” value worked out at 0.11 ± 0.017.

On to UCCUGCUACAGCAAGCAUAGUAUUUAGAAA, for which the “pre-steady-state target cleavage rate” value was found to be 0.217 ± 0.052. Still for that read-out and setting: for UCCUGGUACACCUUGGAUAGUAUUUAGUUA the value was 0.223 ± 0.069; for UCCUGGAUGUCCUUGCAAAGUAUUUACUUA, 0.0234 ± 0.0076; for UCCUGGAUGUCCUUCCUUAGUAUUUAGUUA, 0.00908 ± 0.0046.

The test is the same for the next values; noted with them: auxiliary factor: none (no GTSF1).
As for UCCUGGAUGUCGAAGCAUAGUAUUAUCUUA, the “pre-steady-state target cleavage rate” value was under 0.0001. Take UCCUGGAUGUCGAACGUACGUAUUUAGUUA: the “pre-steady-state target cleavage rate” value was under 0.0001. As to UCCUGGAUGUCGAACGAAAGUAUAUAGUUA, the “pre-steady-state target cleavage rate” value was under 0.0001. The same measure, in the same setting: for UCCUGGAUGUCGAACGUUAGUAUAUUGUUA the value was under 0.0001; for UCCUGGAUGUCGAACGUAUCUAUUCUAGUUA, under 0.0001.
